ROMK primary: ROMK potassium channel modulators, primary screen, cell-based, thallium flux, MLSMR library; hit rate 2% among 130,000; ATP-sensitive inward rectifier potassium channel 1 (Homo sapiens), P48048; Tet-inducible ROMK, thallium flux fluorescence; actives lie on both sides; B-score at 10 µM;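 active means signal ratio slope over the read window, or its plate-corrected B-score, at least 3 SD from the plate mean, either direction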;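 further: B-score of the F/F0 ratio slope over 7 to 12 s after thallium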
Target sequence (P48048 whole entry, looked up): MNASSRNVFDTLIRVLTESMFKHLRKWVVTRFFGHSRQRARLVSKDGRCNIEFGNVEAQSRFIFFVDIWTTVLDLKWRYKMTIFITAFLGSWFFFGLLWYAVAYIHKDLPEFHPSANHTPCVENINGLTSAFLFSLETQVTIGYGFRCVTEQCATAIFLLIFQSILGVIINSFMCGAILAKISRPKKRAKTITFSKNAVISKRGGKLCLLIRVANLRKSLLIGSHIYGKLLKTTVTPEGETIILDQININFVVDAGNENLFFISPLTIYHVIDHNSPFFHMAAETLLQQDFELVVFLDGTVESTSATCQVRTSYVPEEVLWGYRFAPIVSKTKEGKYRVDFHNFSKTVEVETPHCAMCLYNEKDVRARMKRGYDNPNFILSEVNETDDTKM
WT yeast gro inh: growth inhibition of WT strain, primary screen, mitochondrial fusion inhibitor project, WT and mutant strains, chemical genetic | mitochondrial fusion phenotypic screen | inhibition, % at 10 µM | hit rate 2.1% among 190,000; in the data active means inhibition above about 58%; tested in S. cerevisiae
Lmaj promast: Leishmania major promastigote growth inhibition, primary screen; AID 1063, 2008; inhibition, % at 10 µM; hit rate 9% among 200,000; Leishmania major promastigotes, resazurin fluorescence viability; in the data active means inhibition above about 50%;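 further: promastigotes grown with compound for 44 hours at 28 °C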
Cl transport mod: KCC2 cotransporter modulators, thallium flux, primary screen, cell-based, HEK293 KCC2, FluoZin-2 fluorescence, MLSMR. KCC2 cells, thallium flux FluoZin-2 fluorescence. B-score of Tl+ flux slope (higher = more flux/activation; lower = inhibition) at 10 µM. hit rate 2.2% among 190,000. AID 1456, 2008;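 active means thallium flux slope and its plate-corrected score both differing from the plate sample mean at a set confidence after two filtering rounds, in either direction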;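 further: slope of fluorescence scaled to starting intensity during 10 to 20 s after thallium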
m-calpain inh: inhibitors of pig calpain II, primary screen, biochemical, fluorogenic peptide substrate, 1536-well; purified calpain II, 30 min; inhibition, % at 16 µM; hit rate 0.37% among 220,000; AID 1236, 2008;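 active means inhibition above about 50%, limit read from the data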
Numbers stand for hits; . = inactive; / = no result given. Sampled rows, rich in hits. Any-hit rate of the full collection: about 12%.

SMILES	ROMK primary	WT yeast gro inh	Lmaj promast	Cl transport mod	m-calpain inh
O=C(CCc1ccc(Oc2cc([N+](=O)[O-])cc([N+](=O)[O-])c2)cc1)NC1CCCC1	.	.	99	.	.
CCC(C)C(NC(=O)c1ccccc1NC(=O)c1ccco1)C(=O)NNC(=O)c1ccncc1 (stereo not drawn)	.	/	/	.	.
Cc1cc(Cl)ccc1OCC(=O)NCCOc1nc(N2CCOCC2)nc(N2CCOCC2)n1	.	.	.	.	.
CCn1c2ccccc2c2nnc(SCC(=O)NC3CCS(=O)(=O)C3)nc21 (stereo not drawn)	.	.	.	.	.
OCCC1CN(CC(c2ccccc2)c2ccccc2)CCN1C1CCCC1 (stereo not drawn)	.	.	87	.	.
CC(C)NC(=O)C1CCN(C2CCN(C(=O)/C=C/c3cccs3)CC2)CC1	/	/	/	.	.
CCC(CC)C(=O)Nc1ccc(C(=O)c2ccccc2)cc1	.	.	.	/	.
CCc1ccccc1NC(=O)CN(C)C(=O)CSc1nnc(Nc2cccc(C)c2)s1	.	.	.	.	.
CCOC(=O)N1CCC2(CC1)C(C#N)=C(N)OC1=C2C(=O)CC(C)C1 (stereo not drawn)	/	.	.	.	.
Cc1ccc(Cn2c(SCC(=O)N/N=C/c3ccc(C)o3)nc3ccccc32)cc1	.	.	.	.	.
Cc1ccc(S(=O)(=O)c2c(N)n(Cc3ccco3)c3nc4ccccc4nc23)cc1C	.	.	91	.	.
O=[N+]([O-])c1ccccc1S(=O)(=O)N1CCCCC1	.	.	.	.	.
N#CC(c1ccccc1)c1ccc(C(=O)c2ccc(F)cc2)cc1 (stereo not drawn)	.	.	59.9	.	.
O=C1N/C(=C\c2nc3ccccc3s2)c2ccccc21	/	/	/	.	.
Nc1nc(C(F)(F)F)cc(=O)n1N	.	.	.	.	.
Cc1nonc1OCCNCCNc1ccc([N+](=O)[O-])cc1Cl	.	.	87.1	.	.
Cc1ccc(C(C(=O)NCc2ccccc2)N(Cc2cccs2)C(=O)c2ccc3c(c2)OCCO3)cc1 (stereo not drawn)	.	69	.	.	.
CCOC(=O)c1sc(NC(=O)CSc2nc(C)cc(-c3ccccc3)n2)c(C#N)c1C	.	.	.	/	.
N/C(Cc1ccccc1Sc1ccccc1)=N\O	.	.	.	.	.
CCOC(=O)C1=C(c2ccccc2)N=c2s/c(=C\c3cccc(O)c3)c(=O)n2C1c1cccs1 (stereo not drawn)	/	.	89	.	.
Cc1cc(C(=O)Nn2c(C)nc3ccccc3c2=O)ccc1[N+](=O)[O-]	.	.	.	.	.
COc1ccc(C)cc1NC(=O)C(OC(=O)CNC(=O)c1ccc(Br)cc1)c1ccccc1 (stereo not drawn)	.	.	52.1	.	.
Cn1cc(CN2CCCC(C(=O)c3ccc(-c4ccccc4)cc3)C2)cn1 (stereo not drawn)	.	.	90.5	.	.
Cc1cc(C(=O)COC(=O)CN=C2NS(=O)(=O)c3ccccc32)c(C)n1CCc1ccc(Cl)cc1	.	.	.	.	.
Cc1ccc(C(=O)COC(=O)c2cn3ccccc3n2)cc1	.	.	.	.	.
SMILES	ROMK primary	WT yeast gro inh	Lmaj promast	Cl transport mod	m-calpain inh
NC(=O)c1ccc(NC(=O)c2ccc(CN3CCOCC3)cc2)cc1	.	.	.	.	.
Cn1c(=O)c2c(ncn2CC(COCc2ccc(Cl)cc2)OCc2ccc(Cl)cc2)n(C)c1=O (stereo not drawn)	/	.	100	.	.
COC(=O)N/N=C/c1ccccc1	.	.	.	.	.
Cc1ccccc1C(=O)Nc1cc(-c2cc(C(C)(C)C)oc2C)nn1C	/	/	/	.	.
Cc1ccc2cc(CN(Cc3ccc4c(c3)OCO4)Cc3nnnn3Cc3ccco3)c(=O)[nH]c2c1	.	.	77	.	.
CC1=NN(c2nc(-c3ccc(C)cc3)cs2)C(=O)C1N=Nc1ccc2ccccc2c1 (stereo not drawn)	/	.	.	/	.
CCOC(=O)N1CCN(C2OC(=O)c3ccccc32)CC1 (stereo not drawn)	.	.	.	.	.
c1ccc(C2=Nn3c(nnc3-c3ccco3)SC2)cc1	.	.	.	.	.
CC(=O)c1ccc(NC(=O)Nc2cccc(Cl)c2)cc1	.	72.3	.	/	.
O=C(Oc1ccc(Br)cc1C(=O)/C=C/c1ccccc1F)c1ccco1	/	/	100	.	/
CCC(C(=O)OCC(=O)Nc1ccc(Cl)c(S(=O)(=O)N(C)C)c1)c1ccccc1 (stereo not drawn)	/	.	62	.	59
O=C(O)c1ccccc1C(=O)NC1CCCCNC1=O (stereo not drawn)	/	/	/	.	.
O=[N+]([O-])c1ccccc1-c1cc(-c2ccccc2O)n[nH]1	.	.	58.4	.	.
COc1ccc(C(=O)NC(=S)NNC(=O)Cc2cccs2)cc1	/	.	.	.	.
COc1ccc(S(=O)(=O)NCCSC(C)(C)C)cc1	.	.	.	.	.
CCOC(Cn1c(-c2ccc(OC)cc2)nc2ccccc21)OCC	.	.	64	/	.
COc1ccc(C2C(C#N)=C(N)OC3=C2C(=O)CCC3)cc1Cn1nc(C)c([N+](=O)[O-])c1C (stereo not drawn)	/	.	92.8	.	.
CCCCOc1ccccc1NC(=O)C=C(C)C	.	.	.	/	.
COc1ccc(-c2cn3nc4c(nc3n2)CCCC4)cc1	-3.16	.	.	/	.
O=C(CSc1nc2cc(Cl)ccc2s1)NCc1ccc2c(c1)OCO2	/	.	75.7	.	.
CCOc1ccc(-n2c(C)cc(C(=O)CCl)c2C)cc1	.	.	100	.	.
COc1ccc(/C=C/c2nc3ccccc3n2Cc2ccccc2OC)cc1	/	75	65	.	.
Cc1ccccc1Nc1nc2nonc2nc1N1CCOCC1	/	.	.	.	.
CC(NC(=O)C(Cc1ccccc1)NC(=O)c1ccccc1)C(=O)O (stereo not drawn)	/	.	85	.	.
Fc1cccc(-c2cc3nc4c(c(N5CCC6(CC5)OCCO6)n3n2)CCCC4)c1	.	68.7	.	.	.
SMILES	ROMK primary	WT yeast gro inh	Lmaj promast	Cl transport mod	m-calpain inh
O=C(c1ccc(Cl)c(S(=O)(=O)N2CCCC2)c1)N1CCN(c2ncccn2)CC1	.	.	.	.	.
NC(=O)c1ccsc1NC(=O)CSc1nnc(Nc2ccccc2)s1	.	.	57.5	.	.
O=C(CCC1CCCN(Cc2ccncc2)C1)NCc1ccc(F)c(F)c1 (stereo not drawn)	.	.	92	.	.
O=C(NC(=S)Nc1ccc(N2CCOCC2)c(Cl)c1)c1cncc(Br)c1	.	.	82.4	11.1	.
Cc1cccc(OCCOCCN2CCNCC2)c1C	.	.	.	.	.
COc1ccccc1NC(=O)Cn1c(=O)oc2ccccc21	.	.	.	.	.
O=C(N/N=C/c1ccc([N+](=O)[O-])o1)c1ccccc1NS(=O)(=O)c1cccs1	.	/	/	/	.
CCN(CC)CC#CC(OC)(c1ccccc1)c1ccccc1	.	.	64	.	.
CN(Cc1ccccc1)CC(O)COc1ccc(CNCCCOc2cccnc2)cc1 (stereo not drawn)	/	.	90.7	.	.

Assay outcomes: PubChem BioAssay, several laboratories
